In PubChem BioAssay (NCATS):
Several values for one entry are separate records, joined by “and”; a condition that tells them apart may be missing. Equal entries are not always repeated. Records with an inconclusive call do not appear. Activity calls are given as the source filed them. Unless noted, calls come from the whole dose curve; as a rule, active = well fitted curve in either direction with a large enough effect (not every such curve was filed as active); inconclusive = small, poorly fitted or top-dose-only effect, or another doubt; inactive = flat fitted curve, though single readings scatter.

Key:
[1] = AP1 Signaling Pathway (AID 357); conditions: ME-180 AP-1-bla reporter, EGF-induced, beta-lactamase ratio, 5 h; at 7.69 µM (top of the series) unless noted;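 note: ME-180 reporter cells stimulated with EGF at its EC50 level; % is set by controls: 0 for no effect and ±100 for the full control effect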
Outline: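 Titration-series screen for positive or negative modulators of EC50 EGF-induced signaling in ME-180 cells carrying an AP-1-driven beta-lactamase reporter. After 5 hours at 37 degrees Celsius, CCF4 460nm/530nm emission ratio gave %Activity; AC50 values derived.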

[2] = target: Cytochrome P450 1A2 (Homo sapiens) (UniProt P05177); experiment: p450-cyp1a2 (AID 410; calls by dose curve; note: potency is the fitted concentration of half-maximal effect;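 for activity change, negative = inhibition: -100% = full effect of reference inhibitor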)
Chain of Cytochrome P450 1A2 (Homo sapiens) (P05177 whole entry, looked up): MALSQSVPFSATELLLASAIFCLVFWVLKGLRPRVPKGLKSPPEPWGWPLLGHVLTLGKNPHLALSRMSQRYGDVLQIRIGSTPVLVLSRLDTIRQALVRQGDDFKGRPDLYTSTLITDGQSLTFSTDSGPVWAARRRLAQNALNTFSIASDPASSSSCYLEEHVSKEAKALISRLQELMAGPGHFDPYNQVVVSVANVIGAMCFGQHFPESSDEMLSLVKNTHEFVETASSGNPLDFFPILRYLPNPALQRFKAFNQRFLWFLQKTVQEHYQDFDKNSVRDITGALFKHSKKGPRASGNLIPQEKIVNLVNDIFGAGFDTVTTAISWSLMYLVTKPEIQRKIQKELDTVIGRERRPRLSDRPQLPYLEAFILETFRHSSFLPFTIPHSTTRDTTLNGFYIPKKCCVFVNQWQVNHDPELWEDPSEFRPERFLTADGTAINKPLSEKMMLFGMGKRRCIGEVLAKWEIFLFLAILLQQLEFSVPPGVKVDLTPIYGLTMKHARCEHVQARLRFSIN
Outline: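 O-Demethylation of luciferin 6' methyl ether by human CYP1A2 is monitored as luciferase luminescence. Substrate sits at Km (100uM); enzyme is 20nM. Values are scaled to 57 uM furafylline as maximal inhibition.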

[3] = NFAT Signaling Pathway (AID 444); conditions: Jurkat NFAT-bla M1, carbachol, beta-lactamase ratio, 5 h; at 7.69 µM (top of the series) unless noted;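 note: carbachol stimulus at about its EC50 of 1 µM final; % is set by controls: 0 for no effect and ±100 for the full control effect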
Outline: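 Jurkat cells with NFAT-driven β-lactamase reporter and co-expressed M1 receptor, stimulated with carbachol (final 1 uM, ~EC50), compound titration, 5 h at 37 °C. CCF4 loaded 1 h at RT; 460/530 nm ratio gave %activity and AC50.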

[4] = target: Glucocorticoid receptor (Homo sapiens) (UniProt P04150); experiment: GR-GFP Redistribution (AID 450;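 active = compounds whose dose series gives a full or clear partial fitted curve of increased nuclear translocation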; note: potency is the fitted concentration of half-maximal effect); conditions: U2OS GR-GFP nuclear translocation, laser cytometry, 2 h
Chain of Glucocorticoid receptor (Homo sapiens) (P04150 whole entry, looked up, the tested form may be a part): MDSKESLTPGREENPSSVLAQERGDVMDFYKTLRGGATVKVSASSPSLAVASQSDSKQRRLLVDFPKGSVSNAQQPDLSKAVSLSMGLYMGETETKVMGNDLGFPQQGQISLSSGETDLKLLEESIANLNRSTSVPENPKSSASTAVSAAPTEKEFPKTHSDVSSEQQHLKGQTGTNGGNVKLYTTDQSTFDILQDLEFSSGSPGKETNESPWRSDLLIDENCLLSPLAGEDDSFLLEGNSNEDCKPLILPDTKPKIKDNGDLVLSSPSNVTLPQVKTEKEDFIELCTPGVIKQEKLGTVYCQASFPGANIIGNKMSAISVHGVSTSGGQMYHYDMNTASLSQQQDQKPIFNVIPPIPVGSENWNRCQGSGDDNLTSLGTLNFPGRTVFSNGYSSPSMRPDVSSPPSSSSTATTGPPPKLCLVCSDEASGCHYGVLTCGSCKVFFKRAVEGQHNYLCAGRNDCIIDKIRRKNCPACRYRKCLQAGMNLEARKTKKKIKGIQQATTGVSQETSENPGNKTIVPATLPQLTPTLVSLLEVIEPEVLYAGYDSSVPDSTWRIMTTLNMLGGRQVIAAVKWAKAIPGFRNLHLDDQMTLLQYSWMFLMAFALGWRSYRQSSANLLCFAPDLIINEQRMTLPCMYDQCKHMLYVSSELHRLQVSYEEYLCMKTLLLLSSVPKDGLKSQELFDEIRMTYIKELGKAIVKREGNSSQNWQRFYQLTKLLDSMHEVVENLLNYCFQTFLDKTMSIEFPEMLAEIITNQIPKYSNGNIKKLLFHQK

[5] = target: Glucocorticoid receptor (Homo sapiens) (UniProt P04150); experiment: GR-EFC Redistribution (AID 451; calls by dose curve; note: potency is the fitted concentration of half-maximal effect); conditions: CHO-K1 GR-EFC translocation, beta-gal luminescence, 2 h
Outline: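 CHO-K1 cells expressing nuclear EA and GR-ED fragments of b-gal; compounds titrated up to 46 uM final, 2 h at 37 C. GR nuclear translocation read as complemented b-gal luminescence after 1 h RT detection.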

[6] = target: Mitogen-activated protein kinase 10 (Mus musculus) (UniProt Q61831); experiment: JNK3 AlphaScreen Assay (AID 530);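 note: kinase came from lysate of stimulated human HepG2 cells; signal reports phosphorylation of biotinylated GST-cJun 1-79 at Ser73 with 10 µM ATP; % is set by controls: 0 for no effect and ±100 for the full control effect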
Outline: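 Activity was read by AlphaScreen after JNK3-containing HepG2 lysate (cytokine pre-activated) phosphorylated biotinylated GST-cJun with 10 uM ATP at room temperature. Phospho-Ser73 cJun antibody with Protein-A acceptor beads provided detection.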

[7] = target: 3',5'-cyclic-AMP phosphodiesterase 4B (Homo sapiens) (UniProt Q07343); experiment: qHTS Assay for Inhibitors of PDE-IV (AID 607; active = well fitted activation curve with a large enough effect in the main read-out, with a control signal flat, not every such curve was filed as active; note: % of control where 0% means no effect)
Chain of 3',5'-cyclic-AMP phosphodiesterase 4B (Homo sapiens) (Q07343 whole entry, looked up): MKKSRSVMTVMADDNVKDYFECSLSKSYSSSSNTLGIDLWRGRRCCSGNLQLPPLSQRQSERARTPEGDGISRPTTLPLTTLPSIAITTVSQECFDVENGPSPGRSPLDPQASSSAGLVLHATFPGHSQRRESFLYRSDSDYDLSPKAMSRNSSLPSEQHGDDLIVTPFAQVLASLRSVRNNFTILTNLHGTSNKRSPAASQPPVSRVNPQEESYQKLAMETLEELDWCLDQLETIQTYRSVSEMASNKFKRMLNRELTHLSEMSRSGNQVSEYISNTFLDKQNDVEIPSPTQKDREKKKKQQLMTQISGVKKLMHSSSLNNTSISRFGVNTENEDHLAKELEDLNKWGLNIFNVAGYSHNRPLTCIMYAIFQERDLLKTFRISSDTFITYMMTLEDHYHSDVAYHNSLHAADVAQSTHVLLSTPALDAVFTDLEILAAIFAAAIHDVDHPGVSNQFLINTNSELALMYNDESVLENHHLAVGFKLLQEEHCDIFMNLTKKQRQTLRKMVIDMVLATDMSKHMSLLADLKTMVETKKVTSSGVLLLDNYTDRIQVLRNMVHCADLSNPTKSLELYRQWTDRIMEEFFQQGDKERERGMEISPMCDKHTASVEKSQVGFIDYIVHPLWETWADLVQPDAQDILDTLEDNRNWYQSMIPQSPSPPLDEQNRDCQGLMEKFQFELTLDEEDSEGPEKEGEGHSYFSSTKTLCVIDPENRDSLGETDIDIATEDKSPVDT
Outline: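 Live HEK293 cells with a modified cyclic nucleotide-gated (CNG) channel report intracellular cAMP via membrane-potential dye fluorescence (ex 535/em 590 nm). Endogenous PDE-IV was targeted. Compounds were tested at up to 22.9 uM final; RO 20-1724 100 uM served as control.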

[8] = target: Cytochrome P450 3A4 (Homo sapiens) (UniProt P08684); experiment: qHTS Assay for Activators of Cytochrome P450 3A4 (AID 885; active = well fitted curve in the direction sought with a large enough effect; an effect the other way counts as inactive or inconclusive; note: nearly all actives have a fitted effect of over 65% in size)
Outline: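 Using 20nM recombinant human CYP3A4 in potassium phosphate (200mM), substrate Luciferin-PPXE at 25uM, luminescent luciferin detection followed a 60-min RT NADPH reaction; data scaled to 57 uM ketoconazole.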

[9] = target: Cytochrome P450 2D6 (Homo sapiens) (UniProt P10635); experiment: qHTS Assay for Inhibitors and Substrates of Cytochrome P450 2D6 (AID 891; active = well fitted curve in the direction sought with a large enough effect; an effect the other way counts as inactive or inconclusive; note: potency is the fitted concentration of half-maximal effect; nearly all actives have a fitted effect of over 60% in size)
Chain of Cytochrome P450 2D6 (Homo sapiens) (P10635 whole entry, looked up): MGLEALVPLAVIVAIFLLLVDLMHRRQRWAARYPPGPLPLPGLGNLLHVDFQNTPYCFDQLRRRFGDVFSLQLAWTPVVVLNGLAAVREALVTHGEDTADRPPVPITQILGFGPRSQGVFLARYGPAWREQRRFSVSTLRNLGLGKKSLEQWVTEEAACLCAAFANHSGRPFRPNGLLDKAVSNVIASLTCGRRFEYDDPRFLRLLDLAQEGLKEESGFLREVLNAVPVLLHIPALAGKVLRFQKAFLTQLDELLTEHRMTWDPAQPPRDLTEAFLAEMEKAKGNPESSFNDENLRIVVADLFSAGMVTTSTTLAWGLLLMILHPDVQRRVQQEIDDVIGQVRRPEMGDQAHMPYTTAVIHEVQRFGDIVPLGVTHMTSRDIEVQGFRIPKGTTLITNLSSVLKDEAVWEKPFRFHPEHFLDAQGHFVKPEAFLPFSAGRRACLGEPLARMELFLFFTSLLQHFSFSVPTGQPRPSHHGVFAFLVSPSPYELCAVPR
Outline: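 Luminescent read-out of luciferin formed by 5 nM human CYP2D6 demethylating 30 uM Luciferin-ME EGE (Km level) over 60 min at room temperature after NADPH regeneration addition. Data normalized to full inhibition by 1.43 uM quinidine.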

[10] = target: Guanine nucleotide-binding protein G(i) subunit alpha-1 (Homo sapiens) (UniProt P63096); experiment: qHTS Assay for Inhibitors of RGS12 GoLoco Motif Activity (Green Fluorophore) (AID 879; active = well fitted curve in the direction sought with a large enough effect; an effect the other way counts as inactive or inconclusive;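 note: 0% = labeled peptide with Gαi1 and full inhibition = labeled peptide alone without protein; negative values mean loss of peptide binding seen as reduced polarization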)
Chain of Guanine nucleotide-binding protein G(i) subunit alpha-1 (Homo sapiens) (P63096 whole entry, looked up): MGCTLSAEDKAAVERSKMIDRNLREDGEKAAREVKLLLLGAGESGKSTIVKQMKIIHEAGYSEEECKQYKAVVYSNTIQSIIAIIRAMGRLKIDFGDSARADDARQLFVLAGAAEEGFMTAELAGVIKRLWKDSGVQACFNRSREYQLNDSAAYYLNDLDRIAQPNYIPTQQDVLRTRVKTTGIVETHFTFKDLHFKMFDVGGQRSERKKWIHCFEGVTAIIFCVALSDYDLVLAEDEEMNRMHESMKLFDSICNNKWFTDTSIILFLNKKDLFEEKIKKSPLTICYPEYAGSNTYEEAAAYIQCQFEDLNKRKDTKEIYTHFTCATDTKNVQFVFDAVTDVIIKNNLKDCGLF
Outline: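 A drop in FITC polarization marked displacement of the FITC-tagged RGS12 GoLoco peptide (10 nM) from Gαi1 (50 nM). Compounds were incubated 10 min at room temperature in Tris pH 7.5 buffer containing 150 mM NaCl, 0.1 mM GDP and 0.05% NP40; unlabeled peptide titration served as control.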

[11] = qHTS Assay for Identification of Small Molecule Antagonists for NFkB Signaling Pathway (AID 895; active = well fitted inhibition curve with a large enough effect in the signal ratio, with a control signal flat, not every such curve was filed as active; the % refers to the signal ratio; note: potency is the fitted concentration of half-maximal effect)
Outline: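 ME-180 NFkB-bla cells (beta-lactamase under NFkB response element), plated overnight, treated with compound then 10 pM TNF alpha (about EC50) for 5 hrs at 37 C. LiveBLAzer FRET read at 460/530 nm emission, 405 nm excitation.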

[12] = qHTS Assay for Identification of Small Molecule Agonists for Thrombopoietin (TPO) Signaling Pathway (AID 917; active = well fitted curve in the direction sought with a large enough effect; an effect the other way counts as inactive or inconclusive; note: % is set by controls: 0 for no effect and ±100 for the full control effect)
Outline: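 Stimulation at the TPO EC50 (26 pM final) was used to detect activators. Ba/F3 mouse cells bearing human TPO receptor and a luciferase reporter under the Glycoprotein IIb promoter were exposed to compounds for 24 hrs at 37 C.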

[13] = target: Muscarinic acetylcholine receptor M1 (Rattus norvegicus) (UniProt P08482); experiment: qHTS Assay for Antagonists of Acetylcholine Muscarinic M1 Receptor: Measurement of IP-One Response (AID 944; active = well fitted curve in the direction sought with a large enough effect; an effect the other way counts as inactive or inconclusive; note: nearly all actives have a fitted effect of over 75% in size)
Chain of Muscarinic acetylcholine receptor M1 (Rattus norvegicus) (P08482 whole entry, looked up): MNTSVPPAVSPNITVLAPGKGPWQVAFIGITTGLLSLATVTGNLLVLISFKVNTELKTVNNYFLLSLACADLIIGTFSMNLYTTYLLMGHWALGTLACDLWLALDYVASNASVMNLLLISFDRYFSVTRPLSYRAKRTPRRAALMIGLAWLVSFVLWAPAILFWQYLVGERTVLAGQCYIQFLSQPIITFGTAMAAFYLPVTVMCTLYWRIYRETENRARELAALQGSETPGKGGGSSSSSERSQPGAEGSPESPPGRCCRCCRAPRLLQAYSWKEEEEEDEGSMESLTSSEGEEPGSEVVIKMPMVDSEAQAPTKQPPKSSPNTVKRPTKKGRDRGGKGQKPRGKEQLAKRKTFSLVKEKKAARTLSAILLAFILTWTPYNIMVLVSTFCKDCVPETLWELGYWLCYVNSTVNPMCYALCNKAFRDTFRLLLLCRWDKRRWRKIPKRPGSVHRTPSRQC
Outline: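 Antagonist mode with rat M1 receptor transfected into CHO cells. Compound is added first for 10 min, carbachol at its EC80 follows for 30 min, and lysis reagents then allow TR-FRET detection of accumulated IP1.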

[14] = target: Pyruvate kinase (Leishmania mexicana) (UniProt Q27686); experiment: qHTS Validation Assay for Inhibitors of Leishmania Mexicana Pyruvate Kinase (AID 945; active = well fitted curve in the direction sought with a large enough effect; an effect the other way counts as inactive or inconclusive;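 note: 0% = DMSO only neutral control wells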)
Chain of Pyruvate kinase (Leishmania mexicana) (Q27686 2-499 E452W): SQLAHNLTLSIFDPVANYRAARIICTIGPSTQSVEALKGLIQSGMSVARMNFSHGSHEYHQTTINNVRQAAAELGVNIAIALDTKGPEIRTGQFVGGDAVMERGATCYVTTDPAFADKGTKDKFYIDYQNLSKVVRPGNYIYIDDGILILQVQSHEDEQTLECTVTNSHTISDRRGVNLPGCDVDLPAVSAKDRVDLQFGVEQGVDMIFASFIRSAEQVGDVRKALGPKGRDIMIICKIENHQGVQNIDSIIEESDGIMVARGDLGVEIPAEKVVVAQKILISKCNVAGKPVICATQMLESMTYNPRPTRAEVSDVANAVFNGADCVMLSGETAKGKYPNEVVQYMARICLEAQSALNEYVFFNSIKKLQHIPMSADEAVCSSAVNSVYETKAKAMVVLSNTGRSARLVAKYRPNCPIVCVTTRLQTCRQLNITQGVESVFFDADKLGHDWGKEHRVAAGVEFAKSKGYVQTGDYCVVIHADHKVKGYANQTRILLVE
Outline: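 Luminescent ATP detection (PKLight) after a 1 h room-temperature reaction of 0.2 nM LmPYK E451W mutant with 0.5 mM PEP and 0.1 mM ADP at pH 7.2. Activity is normalized to DMSO-only control wells.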

[15] = target: Pyruvate kinase PKM (Homo sapiens) (UniProt P14618); experiment: qHTS Assay for Activators of Human Muscle Pyruvate Kinase (AID 954; active = well fitted curve in the direction sought with a large enough effect, not every such curve was filed as active;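 note: 0% = uninhibited enzyme and -100% = no enzyme or full thiadiazolimine inhibition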)
Chain of Pyruvate kinase PKM (Homo sapiens) (P14618 whole entry, looked up): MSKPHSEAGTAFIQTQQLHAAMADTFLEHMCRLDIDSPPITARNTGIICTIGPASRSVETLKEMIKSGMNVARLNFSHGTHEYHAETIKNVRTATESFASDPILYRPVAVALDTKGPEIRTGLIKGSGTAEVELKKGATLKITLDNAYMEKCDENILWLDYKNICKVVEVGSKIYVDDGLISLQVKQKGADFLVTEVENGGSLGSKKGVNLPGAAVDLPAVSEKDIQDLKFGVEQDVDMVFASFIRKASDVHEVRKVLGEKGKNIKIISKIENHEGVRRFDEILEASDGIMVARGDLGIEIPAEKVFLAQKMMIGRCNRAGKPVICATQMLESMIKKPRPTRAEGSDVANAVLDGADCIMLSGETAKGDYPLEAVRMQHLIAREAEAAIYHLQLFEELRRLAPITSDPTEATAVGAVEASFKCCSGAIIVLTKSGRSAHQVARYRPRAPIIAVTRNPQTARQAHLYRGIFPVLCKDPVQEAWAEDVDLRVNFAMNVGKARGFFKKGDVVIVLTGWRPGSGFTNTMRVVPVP
Outline: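 Screening used highly purified human pyruvate kinase M2 under submaximal activity, with PEP at its Km and ADP below Km. After an hour at room temperature, ATP was read by luciferase luminescence.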

[16] = target: Alpha-galactosidase A (Homo sapiens) (UniProt P06280); experiment: Counterscreen for Glucocerebrosidase Inhibitors: qHTS Assay for Human alpha-Galactosidase at pH 4.5 (AID 992; active = well fitted curve in the direction sought with a large enough effect; an effect the other way counts as inactive or inconclusive; note: 0% is about no effect)
Chain of Alpha-galactosidase A (Homo sapiens) (P06280 whole entry, looked up): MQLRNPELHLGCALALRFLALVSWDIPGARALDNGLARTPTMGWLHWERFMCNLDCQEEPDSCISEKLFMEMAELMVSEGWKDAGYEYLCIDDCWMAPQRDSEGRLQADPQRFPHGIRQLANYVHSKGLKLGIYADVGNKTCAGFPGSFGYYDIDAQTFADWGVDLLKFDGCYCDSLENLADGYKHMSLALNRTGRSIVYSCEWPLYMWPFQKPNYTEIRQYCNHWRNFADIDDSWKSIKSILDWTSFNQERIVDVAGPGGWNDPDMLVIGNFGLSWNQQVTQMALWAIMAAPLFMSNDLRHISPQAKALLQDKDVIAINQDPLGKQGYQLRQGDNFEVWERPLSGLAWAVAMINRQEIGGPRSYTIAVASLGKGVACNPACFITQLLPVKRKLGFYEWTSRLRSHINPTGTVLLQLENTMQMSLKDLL
Outline: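 Each compound is preincubated briefly with 2 nM enzyme before substrate addition (80 uM); plates then sit 20 min at ambient temperature, are quenched with 1M NaOH/1M glycine, and read fluorometrically.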

[17] = target: alpha-glucosidase (Oryza sativa, rice) (UniProt Q653V4); experiment: Counterscreen for Glucocerebrosidase Inhibitors: qHTS Assay for Rice alpha-Glucosidase at pH 5.0 (AID 997; active = well fitted curve in the direction sought with a large enough effect; an effect the other way counts as inactive or inconclusive;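 note: 0% = full activity with enzyme and -100% = basal without enzyme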)
Outline: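 Endpoint fluorogenic assay at pH 5.0: compounds (0.7 nM to 77 uM) titrated against 4 nM rice enzyme and 400 uM 4-MU-alpha-glucoside for 20 min at room temperature; NaOH/glycine stop, read ex 365/em 440 nm, Hill-fitted AC50.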

[18] = target: Muscarinic acetylcholine receptor M1 (Rattus norvegicus) (UniProt P08482); experiment: qHTS Assay for Antagonists of Acetylcholine Muscarinic M1 Receptor: Kinetic Measurement of Intracellular Calcium Response (AID 943; active = well fitted curve in the direction sought with a large enough effect; an effect the other way counts as inactive or inconclusive; note: nearly all actives have a fitted effect of over 75% in size; note: potency is the fitted concentration of half-maximal effect;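 for activity change, negative = inhibition: Fluo-4 calcium signal as peak divided by basal fluorescence over 4 min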)
Outline: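 Antagonism is measured as inhibition of the carbachol-evoked calcium rise in CHO cells transfected with rat M1. Cells are dye-loaded, exposed to compound for 10 min, then stimulated with 100 nM carbachol (EC80).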

[19] = Stat Signaling Pathway (AID 446); conditions: ME-180 (cervical carcinoma) SIE beta-lactamase reporter, IL-6 stimulated, 5 h; at 7.69 µM (top of the series) unless noted
Outline: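 Overnight-plated ME-180 cells bearing a STAT Inducible Element beta-lactamase reporter; 5 h co-exposure to compound and 40 pM IL-6; values normalized to 300 pM IL-6 and 125 nM JAK inhibitor controls.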

Cc1c2cnccc2c(C)c2c1c1ccccc1n2CCOC(=O)c1ccccc1
inactive: activity change, negative = inhibition [1] 2.26% | activity change, negative = inhibition [3] -4.41% | Potency [4] > 46 µM | Potency [5] > 9.22 µM | Potency [6] | Potency [7] | Potency [8]
active: Potency [2] 0.0794 µM | Potency [9] 3.16 µM

COC(=O)[C@@H]1[C@H]2C[C@H]3c4[nH]c5cc(OC)ccc5c4CCN3C[C@@H]2C[C@@H](OC(=O)c2cc(OC)c(OC)c(OC)c2)[C@@H]1OC
active: Potency [2] 15.8 µM
inactive: activity change, negative = inhibition [1] -23.7% [at 38 µM] | activity change, negative = inhibition [3] 3.19% [at 38 µM] | Potency [4] > 46 µM | Potency [5] > 46 µM | Potency [6] | Potency [7]

C=C(C)[C@@H]1CC=C(C(=O)O)CC1
inactive: activity change, negative = inhibition [1] 3.75% [at 38 µM] | Potency [2] | activity change, negative = inhibition [3] -3.51% [at 38 µM] | Potency [4] > 46 µM | Potency [5] > 46 µM | Potency [6] | Potency [7] | outcome [10] | Potency [11] | outcome [12] | Potency [13] | outcome [14] | outcome [15] | outcome [16] | Potency [17]

CC(=O)[C@@H]1CC[C@@H]2[C@@H]3CC=C4C[C@H](OS(=O)(=O)O)CC[C@@]4(C)[C@H]3CC[C@]21C
inactive: activity change, negative = inhibition [1] 12.4% [at 38 µM] | Potency [2] | activity change, negative = inhibition [3] 1.64% [at 38 µM] | Potency [4] > 46 µM | Potency [5] > 46 µM | Potency [6] | Potency [7] | outcome [12] | Potency [18] | outcome [14] | outcome [15] | outcome [16] | Potency [17]

C/C(=N\[N+](C)(C)C)c1ccc(C)c(C)c1
inactive: activity change, negative = inhibition [1] 10% | activity change, negative = inhibition [2] -16.9% [at 2.29 µM] | activity, negative = inhibition [19] 6.61% | Potency [4] > 46 µM | Potency [5] > 9.22 µM | Potency [6] | Potency [7]

CCN(CC)[C@@H](C)C(=O)N1c2ccccc2Sc2ccccc21
active: activity change, negative = inhibition [3] -74.6% [at 38 µM]
inactive: activity change, negative = inhibition [1] 14.4% [at 38 µM] | Potency [2] | Potency [4] > 46 µM | Potency [5] > 46 µM | Potency [6] | Potency [7]

Cc1ccc(SCN2CCCCC2)cc1 (tested in a mixture with another compound)
inactive: activity change, negative = inhibition [1] -5.94% | activity change, negative = inhibition [3] 16.7% | Potency [4] > 46 µM | Potency [5] > 9.22 µM | Potency [6] | Potency [7]
active: Potency [2] 3.98 µM

CN1[C@@H]2CC[C@H]1CC(NC(=O)c1nn(C)c3ccccc13)C2 (some centres undefined)
inactive: activity change, negative = inhibition [1] -1.02% [at 38 µM] | Potency [2] | activity change, negative = inhibition [3] -9.68% [at 38 µM] | Potency [4] > 46 µM | Potency [5] > 46 µM | Potency [6] | Potency [7] | outcome [10] | outcome [12] | Potency [18] | Potency [13] | outcome [14] | outcome [15] | outcome [16] | Potency [17]

C#C[C@@]1(O)CC[C@H]2[C@H]3CCC4=Cc5oncc5C[C@]4(C)[C@@H]3CC[C@@]21C
inactive: activity change, negative = inhibition [1] -22.8% [at 38 µM] | activity, negative = inhibition [19] 6.25% [at 38 µM] | Potency [4] > 46 µM | Potency [5] > 46 µM | Potency [6]
active: Potency [2] 12.6 µM

C=CCN1CCc2c(cc(O)c(O)c2Cl)[C@H](c2ccccc2)C1
inactive: activity change, negative = inhibition [1] -17.1% [at 38 µM] | activity change, negative = inhibition [3] -17.9% [at 38 µM] | Potency [4] > 46 µM | Potency [5] > 46 µM | Potency [6] | Potency [7] | outcome [10] | Potency [13] | outcome [14] | outcome [15] | outcome [16] | Potency [17]
active: Potency [2] 20 µM | Potency [11] 12.6 µM

CCCCCCCCCCCCCCCC(=O)NC[C@@H](COP(=O)([O-])OCC[N+](C)(C)C)OCC
active: activity change, negative = inhibition [3] 16.7% [at 38 µM] | Potency [18] 11.2 µM
inactive: activity change, negative = inhibition [1] -23.3% [at 38 µM] | Potency [2] | Potency [4] > 46 µM | Potency [5] > 46 µM | Potency [6] | Potency [7] | Potency [8] | outcome [12] | outcome [14] | outcome [15] | outcome [16] | Potency [17]

CC(=O)Nc1nc(NC(C)=O)c2[nH]c(CO)nc2n1
inactive: activity change, negative = inhibition [1] 9.97% | Potency [2] | activity change, negative = inhibition [3] 1.8% | Potency [4] > 46 µM | Potency [5] > 9.22 µM | Potency [6] | Potency [7]

COc1ccc(C(=O)N2CCC3(CC2)CN(c2ccccc2)C3)cc1
inactive: activity change, negative = inhibition [1] -16.2% | activity change, negative = inhibition [3] 5.84% | activity, negative = inhibition [19] -21.3% | Potency [5] > 46 µM | Potency [6]

FC(F)(F)c1cccc(-c2nc3nc(Cl)c(Cl)nc3[nH]2)c1
active: Potency [2] 0.398 µM
inactive: Potency [4] > 46 µM | Potency [5] > 9.22 µM | Potency [6] | Potency [7] | Potency [8]

CC(C)(C)[C@@]1(O)CCN2C[C@@H]3c4ccccc4CCc4cccc(c43)[C@@H]2C1
active: Potency [9] 79.4 nM and 501 nM
inactive: activity change, negative = inhibition [1] -4.55% [at 38 µM] and 8.62% [at 38 µM] | activity change, negative = inhibition [3] -14.6% [at 38 µM] and -5.47% [at 38 µM] | activity, negative = inhibition [19] -1.04% [at 38 µM] and -27.5% [at 38 µM] | Potency [4] > 46 µM | Potency [5] > 46 µM | Potency [7] | Potency [13] | outcome [14] | outcome [15] | outcome [16] | Potency [17]
